Measured values published in PubChem BioAssay AID1159580 (chemical genetic matrix, 2015).
“And” between values parts separate entries of the source, which are not always exact repeats. Identical values can stand only once. In all, about 5,500 compounds went through this assay and about 2,000 (36%) were called active. Inconclusive results (about 18%) are left out. Cut-off read from the data, not from the text of the source: active = normalized growth mostly below about 0.91 (no sharp cut-off); inconclusive = no clear call, values can overlap the other calls; inactive = mostly above about 0.92. This is one part of the list.

Experiment: chemical genetic growth profiling, strain panel (AID 1159580);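 note: tested at 20 µM; growth read once vehicle control cultures reached saturation at 30 °C; 1 = growth at the plate median or of vehicle wells; lower values mean less growth of the strain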
Details: S. cerevisiae deletion strains, growth OD

Measured: normalized growth

CCC(C(=O)O)c1ccccc1 (configuration not stated)
inactive: locus YAL013W, strain DEP1, stronger effect = lower value 1.01 | locus YAL021C, strain ccr4, stronger effect = lower value 0.973 | locus YAL026C, strain drs2, stronger effect = lower value 0.992 | locus YAL030W, strain snc1, stronger effect = lower value 0.989 | locus YBL061C, strain skt5, stronger effect = lower value 0.999 | locus YBR009C, strain hhf1, stronger effect = lower value 0.991 | locus YBR021W, strain FUR4, stronger effect = lower value 1.01 | locus YBR023C, strain chs3, stronger effect = lower value 0.993 | locus YBR171W, strain sec66, stronger effect = lower value 0.987 | locus YBR229C, strain ROT2, stronger effect = lower value 0.997 | locus YBR231C, strain swc5, stronger effect = lower value 1.01 | locus YBR279W, strain paf1, stronger effect = lower value 1 | locus YCL011C, strain gbp2, stronger effect = lower value 0.979 | locus YCL016C, strain dcc1, stronger effect = lower value 0.982 | locus YCL029C, strain bik1, stronger effect = lower value 1.01 | locus YCL061C, strain MRC1, stronger effect = lower value 0.982 | locus YCL069W, strain vba3, stronger effect = lower value 0.993 | locus YCR088W, strain abp1, stronger effect = lower value 0.988 | locus YDL005C, strain med2, stronger effect = lower value 0.98 | locus YDL035C, strain GPR1, stronger effect = lower value 1.03 | locus YDL040C, strain nat1, stronger effect = lower value 0.988 | locus YDL074C, strain BRE1, stronger effect = lower value 1.02 | locus YDL101C, strain DUN1, stronger effect = lower value 1 | locus YDL134C, strain PPH21, stronger effect = lower value 1 | locus YDL185W, strain tfp1, stronger effect = lower value 0.984 | locus YDL192W, strain arf1, stronger effect = lower value 1 | locus YDR001C, strain nth1, stronger effect = lower value 0.987 | locus YDR069C, strain doa4, stronger effect = lower value 0.999 | locus YDR101C, strain arx1, stronger effect = lower value 0.998 | locus YDR137W, strain rgp1, stronger effect = lower value 0.97 | locus YDR150W, strain NUM1, stronger effect = lower value 1.01 | locus YDR159W, strain sac3, stronger effect = lower value 0.964 | locus YDR162C, strain NBP2, stronger effect = lower value 1.01 | locus YDR195W, strain ref2 0.98 | locus YDR297W, strain sur2, stronger effect = lower value 0.983 | locus YDR318W, strain mcm21, stronger effect = lower value 0.994 | locus YDR334W, strain swr1, stronger effect = lower value 0.975 | locus YDR335W, strain msn5, stronger effect = lower value 1.02 | locus YDR388W, stronger effect = lower value 0.996 | locus YDR392W, strain spt3, stronger effect = lower value 0.991 | locus YDR502C, strain sam2, stronger effect = lower value 1 | locus YEL003W, strain gim4, stronger effect = lower value 0.997 | locus YEL037C, strain rad23, stronger effect = lower value 0.989 | locus YEL061C, strain CIN8 (second series), stronger effect = lower value 0.998 | locus YEL061C, strain CIN8, stronger effect = lower value 1.01 | locus YER015W, strain faa2, stronger effect = lower value 0.992 | locus YER016W, strain bim1, stronger effect = lower value 0.976 | locus YER110C, stronger effect = lower value 1 | locus YER111C, strain swi4, stronger effect = lower value 0.979 | locus YER155C, strain BEM2 (second series), stronger effect = lower value 0.975 | locus YER155C, strain BEM2, stronger effect = lower value 1.01 | locus YER167W, strain BCK2, stronger effect = lower value 1 | locus YFR010W, strain ubp6, stronger effect = lower value 0.995 | locus YGL078C, strain dbp3, stronger effect = lower value 0.979 | locus YGL086W, strain mad1, stronger effect = lower value 0.998 | locus YGL167C, strain pmr1, stronger effect = lower value 1 | locus YGL173C, strain kem1, stronger effect = lower value 0.997 | locus YGL227W, strain vid30, stronger effect = lower value 0.978 | locus YGL240W, strain doc1, stronger effect = lower value 1.02 | locus YGL248W, strain PDE1, stronger effect = lower value 1 | locus YGL253W, strain hxk2, stronger effect = lower value 0.99 | locus YGR078C, strain PAC10, stronger effect = lower value 1.02 | locus YGR135W, strain pre9, stronger effect = lower value 1.03 | locus YGR229C, strain SMI1, stronger effect = lower value 1.01 | locus YGR252W, strain gcn5, stronger effect = lower value 0.976 | locus YHR013C, strain ard1, stronger effect = lower value 0.963 | locus YHR027C, strain rpn1, stronger effect = lower value 1 | locus YHR030C, strain SLT2, stronger effect = lower value 1 and 0.961 | locus YHR079C, strain IRE1 (second series), stronger effect = lower value 1 | locus YHR079C, strain IRE1, stronger effect = lower value 0.959 | locus YHR094C, strain hxt1, stronger effect = lower value 0.997 | locus YHR129C, strain ARP1, stronger effect = lower value 0.995 | locus YHR142W, strain chs7, stronger effect = lower value 1.02 | locus YHR200W, strain rpn10, stronger effect = lower value 1 | locus YIL066C, strain RNR3, stronger effect = lower value 1.01 | locus YIL073C, strain SPO22, stronger effect = lower value 1.03 | locus YIL125W, strain kgd1, stronger effect = lower value 0.971 | locus YIR030C, strain dcg1, stronger effect = lower value 1.01 | locus YJL092W, strain hpr5, stronger effect = lower value 0.979 | locus YJL095W, strain BCK1 (second series), stronger effect = lower value 0.985 | locus YJL095W, strain BCK1, stronger effect = lower value 1.02 and 0.968 | locus YJL115W, strain asf1, stronger effect = lower value 0.984 | locus YJL129C, strain trk1, stronger effect = lower value 0.983 | locus YJL134W, strain LCB3, stronger effect = lower value 1.01 | locus YJL154C, strain vps35, stronger effect = lower value 0.988 | locus YJL164C, strain tpk1, stronger effect = lower value 0.98 | locus YJL166W, strain qcr8, stronger effect = lower value 0.995 | locus YJL168C, strain set2, stronger effect = lower value 0.995 | locus YJL187C, strain SWE1 (second series), stronger effect = lower value 1 | locus YJL187C, strain SWE1, stronger effect = lower value 0.971 | locus YJR043C, strain POL32, stronger effect = lower value 1.03 | locus YJR066W, strain TOR1, stronger effect = lower value 0.887
